The results in this text go back to PubChem BioAssay (NCI).

Compounds without any hit were thinned out: in the full panel of roughly 83,000, 20% have a hit.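 Percent growth is the endpoint: 0 to 100 indicates growth inhibition (40 means 60% inhibition), 0 means no net growth, and negative values indicate cell death.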 A number with no mark means an inactive call. The source made the active and inactive calls. How the source made its calls: active means growth percent below 10; inactive means the rest.

This assay has as its system SR leukemia. In words: NCI-60 one-dose screen, 48 h (100 = growth as untreated, 0 = no growth, -100 = all killed). The following applies: 10 µM unless noted.
For `Cc1cc(C)c(S(=O)(=O)N2CCN(c3cc4c(cc3F)c(=O)c(C(=O)O)cn4C3CC3)CC2)c(C)c1`, the growth is 39.1%.
Turning to `CCn1cc(C(=O)O)c(=O)c2cc(F)c(N3CCN(S(=O)(=O)c4ccc(OC)c(OC)c4)CC3)cc21`, the growth is 88.3%.
The same measure for `Cc1ccc(S(=O)(=O)OCC(=O)Nc2ccc(C(=O)O)c(O)c2)cc1`: 45.7%; for `O=S(=O)(c1ccccc1)n1ccc(-c2ccc3c(c2)CCO3)n1`: 73.3%; for `Clc1ccc(-c2nc(-c3ccco3)cn3ccnc23)cc1`: 63.4%.
With `CCn1cc(C(=O)O)c(=O)c2cc(F)c(N3CCN(S(=O)(=O)c4cccc5ccccc45)CC3)cc21` the figure was 2.85% (active); with `O=P([O-])(O)OP(=O)([O-])O.[NH-][C@H]1CCCC[C@@H]1[NH-].[OH-].[OH-].[Pt+4]`, 91.3%.
As to `O=C(CC(O)c1ccncc1)c1ccccc1` (configuration not stated), the growth was 82.1%.
Consider `O=c1oc2c([nH]c3ccc4ccccc4c32)c2ccccc12`, for which the growth is 102%.
As to `Nc1c(C(=O)Nc2ccccc2)sc2nc3c(cc12)CCC3`, the growth was 39.6%.
Take `COc1ccc(C2CC(c3cccs3)=NN2c2ccc(S(=O)(=O)NC(=O)NCc3cccc(OC)c3)cc2)cc1` (configuration not stated): the growth is 75.8%.
The same measure for `COc1cc(NC(=O)CSc2nc3ccc(C)cc3c(=O)n2-c2ccccc2)cc(OC)c1OC`: 42.3%; for `Cc1ccc(S(=O)(=O)OC2COCOC2C(OS(=O)(=O)c2ccc(C)cc2)C2OCOCC2OS(=O)(=O)c2ccc(C)cc2)cc1` (configuration not stated): 96.2%.
For `CC(=O)Nc1ccc(S(=O)(=O)N2C(=O)CCC2C(=O)Nc2ccc(Br)cc2)cc1` (configuration not stated), the growth is 16.9%.
As for `O=C(O)c1ccc(-n2c(=O)c3ccccc3c3ccccc3c2=O)cc1`, the growth is 87.6%.
For the molecule `CS(=O)(=O)N(c1cc(-c2ccc3ncnc(Nc4cccc(Cl)c4)c3c2)cnc1Cl)S(C)(=O)=O`, the growth is 22.8%.
For the molecule `CN(C)c1ncc(-c2ccc(C(F)(F)F)cc2)c(NC2CCCCCC2)n1`, the growth is 77.5%.
As for `O=S(=O)(NCCNc1cc(-c2cn(-c3ccccc3)nc2-c2ccccc2)ccn1)c1cccc2ccccc12`, the growth is 56%.
As for `CC/C=C\C[C@H](O)C/C=C1/C(=O)C(Cl)=C[C@@H]1C/C=C\CCCC(=O)O`, the growth was 10.9%.
Turning to `CC[C@H](C)[C@@H]1NC(=O)[C@H]([C@@H](C)O)NC(=O)C(Cc2ccccc2)NC(=O)[C@@H]2CCCN2C(=O)C(C(C)C)NC(=O)C(Cc2ccccc2)NC(=O)CNC(=O)[C@@H]2CCCN2C1=O` (some centres not stated), the growth was 20.1%.
Consider `O=C(Nc1cc(C(F)(F)F)cc(C(F)(F)F)c1)Nc1ccc(OCc2nnc(-c3ccc(Cl)cc3)o2)c(F)c1`, for which the growth is 0.985% (active).
Take `Oc1ccc(N=Cc2ccccc2)cc1`: the growth is 30.9%.
For the molecule `Nc1ccccc1C#C/C=C\C#Cc1cccc(O)c1`, the growth is 13%.
Consider `CCn1cc(C(=O)O)c(=O)c2cc(F)c(N3CCN(S(=O)(=O)c4ccc(Cl)cc4Cl)CC3)cc21`, for which the growth was -19.7% (active).
As to `COc1cc(CNC(=O)CSc2nc3ccccc3c(=O)n2Cc2cc(OC)c(OC)c(OC)c2)cc(OC)c1OC`, the growth is 123%.
The same measure for `COc1cc(CCn2nnc3c(NCCCCO)ncnc32)cc(OC)c1`: 96.4%; for `C/C(=C\c1csc(C)n1)[C@@H]1C[C@@H]2O[C@]2(C)CCC[C@H](C)[C@H](O)[C@@H](C)C(=O)C(C)(C)[C@@H](O)CC(=O)N1`: -39.1% (active); for `COc1ccc(S(=O)(=O)N2CCN(c3cc4c(cc3F)c(=O)c(C(=O)O)cn4C3CC3)CC2)c(OC)c1`: 81.6%.
Take `CC[C@]1(O)C[C@@H]2CN(Cc3c([nH]c4ccccc34)[C@@](C(=O)OC)(c3cc4c(cc3OC)N(C)[C@H]3[C@@](O)(C(=O)OC)[C@H](OC(C)=O)[C@]5(CC)[C@@H]6C[C@@H]6CN6CC[C@]43[C@@H]65)C2)C1`: the growth is 2.3% (active).
The same measure for `COC1=CC(c2ccc[nH]2)=N/C1=C\c1[nH]c(C)c(C(=O)CCCCC(=O)Oc2ccc3c(c2)CCC2C3CC[C@]3(C)[C@@H](O)CC[C@@H]23)c1C` (some centres not stated): 23.2%; for `N#Cc1ncc(-c2ccc(F)c(F)c2F)c(NC2CCCCCC2)n1`: 69.5%.
As for `O=C(O)c1cn(C2CC2)c2cc(N3CCN(S(=O)(=O)c4ccc(Cl)c(Cl)c4)CC3)c(F)cc2c1=O`, the growth was -25.1% (active).
